From PubChem BioAssay (EPA / NIEHS) come the findings set out here.

The nature of experiment [1]: ACEA_ER_AUC_viability: ACEA Biosciences xCELLigence Real-Time Cell Analysis on Estrogen Receptor Agonism for Viability (AID 2283782; active = hit-call score of the fitted dose curve at least 0.9, where 1 is the maximum;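 note: hit means loss of impedance signal meaning reduced cell growth or viability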). Put shortly:
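Read-out: real-time electrical impedance (RT-CES) area under curve, loss of signal taken as reduced viability, normalized to DMSO baseline. T-47D cells, charcoal-stripped serum medium, compounds up to 100 uM final, continuous exposure, 80 h.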

Experiment [2] concerns the target Hypoxia-inducible factor 1-alpha (Homo sapiens) (UniProt Q16665). The experiment in a line: ATG_HIF1a_CIS: Attagene CIS-FACTORIAL HepG2 Assay for human Hypoxia Inducible Factor 1 (HIF1A) (AID 2282951). To be noted: HepG2 Attagene cis-factorial HIF1a reporter transcription; actives raise or lower the signal. Put shortly: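 In this multiplexed cell assay, HepG2 cells bearing transfected cis reporters are dosed for 24 h and reporter mRNA is read by RT-PCR plus capillary electrophoresis; signal increases and decreases are both scored against DMSO.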

Experiment [3] in a line: ATG_M_19_TRANS: Attagene TRANS-FACTORIAL HepG2 Assay for M19 Transcription Factor (Internal Marker) (AID 2282974; active = hit-call score of the fitted dose curve at least 0.9, where 1 is the maximum). To be noted: HepG2 Attagene TRANS-FACTORIAL M19 internal marker reporter. Put shortly: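 Measured here: internal-marker reporter transcript from HepG2 cells transfected with MRTUs, harvested at 24 h. cDNA PCR products were 6-FAM labelled by primer extension, cut with HpaI for 2 h at 37 C, and resolved by CE.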

The target of experiment [4] is human Peroxisome Proliferator-activated Receptor delta (PPARd), PPARD (gene 5467) (UniProt Q03181). The experiment in a line: ATG_PPARd_TRANS: Attagene TRANS-FACTORIAL HepG2 Assay for human Peroxisome Proliferator-activated Receptor delta (PPARd) (AID 2283002; active = hit-call score of the fitted dose curve at least 0.9, where 1 is the maximum). Put shortly: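 Fluorescence from capillary electrophoresis of labelled RT-PCR reporter fragments gives the signal; DMSO sets baseline. Cells: HepG2 transiently carrying GAL4-UAS reporter units plus chimeric nuclear receptor-Gal4 proteins, exposed to chemicals for 24 h.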
human Peroxisome Proliferator-activated Receptor delta (PPARd), PPARD (gene 5467), sequence (Q03181 whole entry, looked up, the tested form may be a part): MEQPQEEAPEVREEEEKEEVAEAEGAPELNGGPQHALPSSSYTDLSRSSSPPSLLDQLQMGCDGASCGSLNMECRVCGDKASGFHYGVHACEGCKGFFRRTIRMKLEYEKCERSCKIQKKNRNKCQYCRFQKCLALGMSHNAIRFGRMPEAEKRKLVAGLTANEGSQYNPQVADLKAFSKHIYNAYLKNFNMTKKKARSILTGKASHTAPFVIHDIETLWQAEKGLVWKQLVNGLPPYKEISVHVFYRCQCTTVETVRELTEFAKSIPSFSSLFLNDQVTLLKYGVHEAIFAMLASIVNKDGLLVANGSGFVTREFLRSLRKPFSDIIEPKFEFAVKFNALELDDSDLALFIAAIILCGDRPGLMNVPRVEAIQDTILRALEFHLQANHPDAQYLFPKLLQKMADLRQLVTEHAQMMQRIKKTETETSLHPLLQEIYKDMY

In experiment [5] the target is human RAR-related Orphan Receptor beta (RORb), RORB (gene 6096) (UniProt Q92753). The experiment in a line: ATG_RORb_TRANS: Attagene TRANS-FACTORIAL HepG2 Assay for human RAR-related Orphan Receptor beta (RORb) (AID 2283010; active = hit-call score of the fitted dose curve at least 0.9, where 1 is the maximum). Put shortly: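 HepG2, transient MRTU transfection (GAL4-UAS reporters, exogenous NR-Gal4 chimeras); 24 h compound exposure; total RNA → RT-PCR → 6-FAM primer extension → HpaI digest → CE fluorescence. Positive direction vs DMSO baseline.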
human RAR-related Orphan Receptor beta (RORb), RORB (gene 6096), sequence (Q92753 whole entry, looked up, the tested form may be a part): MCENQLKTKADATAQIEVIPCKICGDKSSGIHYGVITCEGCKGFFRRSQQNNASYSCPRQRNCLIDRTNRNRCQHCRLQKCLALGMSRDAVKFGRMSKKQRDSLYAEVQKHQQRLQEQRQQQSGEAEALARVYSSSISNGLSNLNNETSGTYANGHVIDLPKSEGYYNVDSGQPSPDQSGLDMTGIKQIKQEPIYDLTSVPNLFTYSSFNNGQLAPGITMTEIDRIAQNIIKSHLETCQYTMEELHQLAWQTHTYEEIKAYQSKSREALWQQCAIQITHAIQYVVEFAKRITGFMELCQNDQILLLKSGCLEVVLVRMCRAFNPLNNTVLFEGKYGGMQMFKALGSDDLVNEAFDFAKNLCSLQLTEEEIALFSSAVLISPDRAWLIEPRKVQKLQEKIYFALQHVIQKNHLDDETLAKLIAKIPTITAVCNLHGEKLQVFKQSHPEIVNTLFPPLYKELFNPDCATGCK

Experiment [6] in a line: CCTE_Shafer_MEA_acute_per_network_burst_spike_number_mean: CCTE's Neural Acute Assay for Average Number of Spikes in a Network Burst, Shafer Lab (AID 2284019).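 For AC50: curve fitted for loss of signal so actives reduce spikes per network burst.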 Put shortly:
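Rat cortical cultures, DIV 13/15; spike threshold 8x rms noise, 300-5000 Hz band-pass, 12.5 kHz sampling; wells need >/= 10 active electrodes. Compound 0.03-40 uM, 40 min, 37 C; % change vs own baseline, DMSO negative control.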

Experiment [7] can be described thus: CCTE_Shafer_MEA_acute_per_network_burst_spike_number_std: CCTE's Neural Acute Assay for Standard Deviation of Number of Spikes in a Network Burst, Shafer Lab (AID 2284020).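 Note: fitted for decrease in spike-number SD versus DMSO so actives lower it.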 Put shortly: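 Rat cortical cultures, DIV 13/15, 37 C; 20-min stabilisation, 40-min baseline, compound 0.03-40 uM, 40-min re-record. Spikes detected at 8x rms noise (300-5000 Hz band-pass). Readout: % change from baseline in per-burst spike-number SD.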

A short description of experiment [8]: CCTE_Shafer_MEA_acute_per_network_burst_electrodes_number_mean: CCTE's Neural Acute Assay for Mean Number of Electrodes in a Network Burst, Shafer Lab (AID 2284021).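 Note: curves fitted for decreases only so hits reduce electrodes per burst.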 Put shortly: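 Percent change from baseline in average electrode count per network burst, rat cortical cultures on 48-well MEAs; 40-min recordings each side of exposure, DIV 13 or 15; threshold 8x rms noise; DMSO as negative control.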

Experiment [9] can be described thus: CCTE_Shafer_MEA_acute_network_burst_percentage: CCTE's Neural Acute Assay for Percentage of Network Bursts, Shafer Lab (AID 2284022).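 Note: rat primary cortical neuron networks on multiwell MEA recorded 40 min; curves fitted for loss so actives lower network burst percentage.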 In a few lines: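 On DIV 13 or 15, at least three wells of rat cortical neurons per compound are dosed at 0.03-40 uM. Spontaneous firing is detected at 8x rms noise for 40 min before and after dosing at 37 C. The percent change in network-burst spike share is reported.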

Experiment [10] in a line: CCTE_Shafer_MEA_acute_cross_correlation_area: CCTE's Neural Acute Assay for Area of Cross Correlation, Shafer Lab (AID 2284024).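 Note: area under pooled inter-electrode spike cross-correlation near zero lag as percent change from own baseline; curves fitted for loss of cross-correlation area so actives lower synchrony.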 In a few lines:
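Extracellular recordings from cultured rat cortical neurons measure network synchrony as cross-correlation area; each well's post-compound value (0.03-40 uM, 40 min) is compared with its own 40 min baseline to give percent change.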

Experiment [11] can be described thus: CCTE_Shafer_MEA_acute_cross_correlation_HWHM: CCTE's Neural Acute Assay for Cross Correlation at Half Width at Half Maximum, Shafer Lab (AID 2284026).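 For outcome: spontaneous network firing of rat primary cortical neurons on multiwell microelectrode arrays.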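 Note: percent change per well from pre-dose baseline in spike cross-correlogram half width; hits are a decrease in cross-correlogram half width relative to DMSO.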 In a few lines: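 Percent change in cross-correlogram half width at half maximum, narrower meaning more synchrony, was derived per well from paired 40-min recordings before and during exposure to 0.03-40 uM compound in rat cortical cultures at 37 C.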

Experiment [12] in a line: CCTE_Shafer_MEA_acute_synchrony_index: CCTE's Neural Acute Assay for Synchrony, Shafer Lab (AID 2284027).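 Note: network synchrony index of spontaneous spiking in primary rat cortical neurons on MEAs; fitted for loss of signal so actives lower synchrony relative to DMSO.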 In a few lines: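 Rat cortical cultures, DIV 13/15; spikes detected at 8x rms noise, 300-5000 Hz band-pass. Compound 0.03-40 uM, ≥3 wells; 40-min pre- and post-exposure recordings, 37 C. Readout: % change in synchrony index; loss-of-signal fit vs DMSO.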
Experiment [13] in a line: ATG_MRE_CIS: Attagene CIS-FACTORIAL HepG2 Assay for human Metal Responsive Element (MRE) (AID 2282954). The conditions noted are these: HepG2 MRE cis-reporter transcription, Attagene multiplex; actives raise or lower the signal. Put shortly: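 RT-PCR/capillary electrophoresis readout of reporter mRNA, 24 h post-dosing, in HepG2 cells transfected with multiplexed cis-regulated reporter constructs. Gain or loss of signal fitted bidirectionally against DMSO baseline.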

Experiment [14] is described as follows: ATG_PBREM_CIS: Attagene CIS-FACTORIAL HepG2 Assay for human Phenobarbital-responsive Enhancer Module (PBREM) (AID 2282955). To be noted: HepG2 PBREM cis-reporter, Attagene multiplexed transcription; actives raise or lower the signal. In a few lines: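 After a 24 h incubation with test chemical, transfected HepG2 cells yield total RNA; reporter-specific RT-PCR products are fluorescently labelled, HpaI-digested and resolved by capillary electrophoresis against ROX size standards.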

Experiment [15] has as its target human Retinoid X Receptor beta (RXRb), RXRB (gene 6257) (UniProt P28702). Description: ATG_RXRb_TRANS: Attagene TRANS-FACTORIAL HepG2 Assay for human Retinoid X Receptor beta (RXRb) (AID 2283013; active = hit-call score of the fitted dose curve at least 0.9, where 1 is the maximum). In a few lines: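 Read-out: reporter mRNA induction via RT-PCR plus capillary electrophoresis fluorescence, analysed as signal increase relative to DMSO. Cells were human HepG2, transiently transfected with GAL4-UAS reporter constructs and chimeric receptor-Gal4 fusions, dosed for 24 h.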

The target of experiment [16] is human Thyroid Receptor alpha (THRa1), THRA (gene 7067) (UniProt P10827). The experiment in a line: ATG_THRa1_TRANS: Attagene TRANS-FACTORIAL HepG2 Assay for human Thyroid Receptor alpha (THRa1) (AID 2283014; active = hit-call score of the fitted dose curve at least 0.9, where 1 is the maximum). Put shortly:
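Measured here is mRNA from a GAL4-UAS reporter in transfected HepG2 cells carrying a Gal4-fused receptor, 24 h post-dose. DMSO served as negative control and baseline.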

Experiment [17] deals with human Vitamin D Receptor (VDR), VDR (gene 7421) (UniProt P11473). Description: ATG_VDR_TRANS: Attagene TRANS-FACTORIAL HepG2 Assay for human Vitamin D Receptor (VDR) (AID 2283022; active = hit-call score of the fitted dose curve at least 0.9, where 1 is the maximum). Put shortly: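 Multiplexed TRANS reporter in HepG2; 24 h treatment; reporter mRNA by RT-PCR plus capillary electrophoresis; upregulation scored relative to DMSO.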
human Vitamin D Receptor (VDR), VDR (gene 7421), sequence (P11473 whole entry, looked up): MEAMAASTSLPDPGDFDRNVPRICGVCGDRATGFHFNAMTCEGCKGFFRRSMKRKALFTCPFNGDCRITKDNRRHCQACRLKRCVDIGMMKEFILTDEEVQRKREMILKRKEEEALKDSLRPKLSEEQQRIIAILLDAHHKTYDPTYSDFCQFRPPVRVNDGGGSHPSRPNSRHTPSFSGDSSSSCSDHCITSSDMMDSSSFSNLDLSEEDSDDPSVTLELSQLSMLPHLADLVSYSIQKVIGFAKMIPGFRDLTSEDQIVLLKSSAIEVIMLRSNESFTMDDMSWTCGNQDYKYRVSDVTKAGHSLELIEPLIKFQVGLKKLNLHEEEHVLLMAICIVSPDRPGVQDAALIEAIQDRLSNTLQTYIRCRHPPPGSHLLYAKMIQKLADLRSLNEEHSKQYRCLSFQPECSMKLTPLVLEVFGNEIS
Experiment [18] concerns the target Hepatocyte nuclear factor 4-alpha (Homo sapiens) (UniProt P41235). The experiment in a line: ATG_HNF4a_TRANS: Attagene TRANS-FACTORIAL HepG2 Assay for human Hepatocyte Nuclear Factor 4 alpha (HNF4a) (AID 2282982; active = hit-call score of the fitted dose curve at least 0.9, where 1 is the maximum). The conditions noted are these: HepG2 HNF4a transactivation reporter, mRNA readout. Put shortly:
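Transient MRTU transfection of HepG2, 24 h dosing. Readout: reporter mRNA via RT-PCR + capillary electrophoresis, fluorescence; activity fit upward relative to DMSO control.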

Experiment [19] can be described thus: ATG_GAL4_TRANS: Attagene TRANS-FACTORIAL HepG2 Assay for GAL4 (Internal Marker) (AID 2282976; active = hit-call score of the fitted dose curve at least 0.9, where 1 is the maximum). To be noted: HepG2 Attagene TRANS GAL4 internal marker reporter. Put shortly: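 Liver HepG2 line bearing multiplexed GAL4-UAS reporter constructs; 24 h chemical treatment. Transcripts were quantified as fluorescent fragments on capillary electrophoresis after RT-PCR and HpaI cut, with activity fitted upward from DMSO.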

The nature of experiment [20]: ATG_M_19_CIS: Attagene CIS-FACTORIAL HepG2 Assay for M19 Transcription Factor (Internal Marker) (AID 2282939). To be noted: HepG2 Attagene CIS-FACTORIAL M19 internal marker reporter; actives raise or lower the signal. Put shortly:
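HepG2, MRTU transient transfection, 24 h dosing. Total RNA → RT-PCR → 6-FAM primer extension → HpaI digest → CE fluorescence. Bidirectional curve fit, DMSO negative control.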

Results filed as inconclusive are left out. Activity calls are given as the source filed them. Rule for the calls, unless noted: active = hit-call score of the fitted dose curve at least 0.9, where 1 is the maximum; inactive = score below 0.9.

human Retinoid X Receptor beta (RXRb), RXRB (gene 6257), sequence (P28702 whole entry, looked up, the tested form may be a part): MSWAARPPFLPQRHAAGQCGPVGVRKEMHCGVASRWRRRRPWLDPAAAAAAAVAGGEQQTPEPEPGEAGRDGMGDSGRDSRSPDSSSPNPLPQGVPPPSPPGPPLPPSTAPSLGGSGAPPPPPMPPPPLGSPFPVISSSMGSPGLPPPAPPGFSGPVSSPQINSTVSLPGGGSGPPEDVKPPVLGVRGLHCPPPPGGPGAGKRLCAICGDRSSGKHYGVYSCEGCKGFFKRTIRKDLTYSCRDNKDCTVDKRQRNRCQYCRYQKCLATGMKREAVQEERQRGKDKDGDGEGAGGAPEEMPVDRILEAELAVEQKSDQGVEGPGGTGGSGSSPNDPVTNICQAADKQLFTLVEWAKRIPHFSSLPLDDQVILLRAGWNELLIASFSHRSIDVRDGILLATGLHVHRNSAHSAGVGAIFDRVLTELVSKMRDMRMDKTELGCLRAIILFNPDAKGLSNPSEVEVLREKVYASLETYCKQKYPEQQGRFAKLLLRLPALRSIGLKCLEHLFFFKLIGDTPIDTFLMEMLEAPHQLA
Hepatocyte nuclear factor 4-alpha (Homo sapiens), sequence (P41235 whole entry, looked up): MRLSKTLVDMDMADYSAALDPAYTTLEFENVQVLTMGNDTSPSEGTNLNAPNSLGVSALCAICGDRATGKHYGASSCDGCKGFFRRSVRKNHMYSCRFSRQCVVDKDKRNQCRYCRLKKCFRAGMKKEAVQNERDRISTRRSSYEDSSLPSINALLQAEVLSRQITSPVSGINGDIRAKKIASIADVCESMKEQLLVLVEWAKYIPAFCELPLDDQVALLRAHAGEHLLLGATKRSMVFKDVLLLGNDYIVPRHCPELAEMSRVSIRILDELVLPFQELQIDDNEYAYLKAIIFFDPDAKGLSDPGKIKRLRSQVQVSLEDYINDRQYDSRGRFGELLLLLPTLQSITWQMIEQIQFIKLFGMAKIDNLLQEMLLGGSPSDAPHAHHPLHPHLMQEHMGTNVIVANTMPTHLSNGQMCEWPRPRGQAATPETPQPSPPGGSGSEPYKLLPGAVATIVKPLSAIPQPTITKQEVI
human Thyroid Receptor alpha (THRa1), THRA (gene 7067), sequence (P10827 whole entry, looked up, the tested form may be a part): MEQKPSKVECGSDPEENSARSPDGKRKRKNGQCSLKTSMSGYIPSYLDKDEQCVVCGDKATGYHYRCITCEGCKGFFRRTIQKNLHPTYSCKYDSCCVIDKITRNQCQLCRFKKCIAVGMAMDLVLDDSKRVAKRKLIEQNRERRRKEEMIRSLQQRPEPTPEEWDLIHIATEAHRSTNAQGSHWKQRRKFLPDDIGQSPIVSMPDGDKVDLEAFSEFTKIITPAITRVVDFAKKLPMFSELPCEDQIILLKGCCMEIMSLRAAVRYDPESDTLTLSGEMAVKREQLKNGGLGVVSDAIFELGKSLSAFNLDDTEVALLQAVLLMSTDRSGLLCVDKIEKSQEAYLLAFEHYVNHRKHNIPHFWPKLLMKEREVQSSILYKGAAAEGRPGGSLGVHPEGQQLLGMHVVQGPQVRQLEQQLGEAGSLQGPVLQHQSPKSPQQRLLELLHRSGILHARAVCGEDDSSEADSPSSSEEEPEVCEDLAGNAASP
Hypoxia-inducible factor 1-alpha (Homo sapiens), sequence (Q16665 whole entry, looked up): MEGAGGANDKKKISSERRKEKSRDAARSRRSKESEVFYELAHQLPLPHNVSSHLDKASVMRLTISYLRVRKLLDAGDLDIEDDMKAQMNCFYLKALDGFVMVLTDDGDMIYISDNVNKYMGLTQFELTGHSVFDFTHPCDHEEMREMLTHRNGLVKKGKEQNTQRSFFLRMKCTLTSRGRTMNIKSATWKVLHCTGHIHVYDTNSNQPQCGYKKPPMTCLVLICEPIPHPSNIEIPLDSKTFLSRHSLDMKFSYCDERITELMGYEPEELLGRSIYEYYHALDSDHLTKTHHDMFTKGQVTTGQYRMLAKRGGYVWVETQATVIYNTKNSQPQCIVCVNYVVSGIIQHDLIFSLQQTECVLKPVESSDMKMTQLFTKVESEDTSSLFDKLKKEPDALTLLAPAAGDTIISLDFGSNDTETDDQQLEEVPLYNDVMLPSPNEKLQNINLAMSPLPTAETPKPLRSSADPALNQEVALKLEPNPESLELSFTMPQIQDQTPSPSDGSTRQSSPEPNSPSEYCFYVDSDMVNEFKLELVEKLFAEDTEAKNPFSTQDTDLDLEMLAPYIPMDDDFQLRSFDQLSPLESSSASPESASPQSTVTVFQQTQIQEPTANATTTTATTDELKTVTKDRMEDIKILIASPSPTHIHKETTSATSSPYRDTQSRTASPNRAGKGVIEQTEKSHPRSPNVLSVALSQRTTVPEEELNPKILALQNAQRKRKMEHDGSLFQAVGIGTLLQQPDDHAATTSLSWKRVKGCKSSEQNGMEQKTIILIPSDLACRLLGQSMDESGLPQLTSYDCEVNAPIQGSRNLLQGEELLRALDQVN

As to `CC(C)(C)C(=O)C(=O)O`, the call in experiment [1] was inactive.
What is called AC50 is the midpoint of the concentration-response curve, whichever way the signal moves. As for `CCOC(=O)c1ccccc1`, the outcome in [2], in experiment [3], in experiment [4] and in experiment [5] was inactive. Also, the AC50 in [1] was 50 µM (active).
In the case of `CC(C)C1OCCN1CCOC(=O)NCCCCCCNC(=O)OCCN1CCOC1C(C)C` (stereo unspecified), the call in experiment [6], in experiment [7], in experiment [8], in experiment [9], in experiment [10] and in experiment [11] was inactive. Also, the compound was classed as inactive in experiment [12].
Regarding `Oc1cccc2ccccc12`, the outcome in experiment [13], in [14], in experiment [4], in experiment [15], in experiment [16] and in experiment [17] was inactive.
Regarding `CC/C=C\CCO`, the call in experiment [2], in [3], in experiment [18] and in experiment [5] was inactive.
Consider `Cc1c(C(N)=O)cc([N+](=O)[O-])cc1[N+](=O)[O-]`, for which the call in experiment [6], in experiment [7], in experiment [8], in experiment [9], in [10] and in experiment [11] was inactive. In addition, the result in [12] was inactive.
Turning to `N#CCN(CC#N)CCN(CC#N)CC#N`, the outcome in experiment [2], in experiment [14], in experiment [3], in [19], in [18] and in experiment [15] was inactive. In addition, the result in [17] and in experiment [1] was inactive.
As to `O=[N+]([O-])c1cc(S(=O)(=O)Nc2ccccc2)ccc1Nc1ccccc1`, the AC50 in [6] is 1.26 µM (active); in experiment [7], 1.22 µM (active); in [11], 20.9 µM (active); in experiment [12], 23.8 µM (active). The compound was called inactive in experiment [8], in [9] and in experiment [10].
`O=C(O)/C=C/C(=O)O`: the result in [20], in [14], in experiment [19], in [4], in experiment [5] and in experiment [16] was inactive. In addition, the result in [17] and in experiment [1] was inactive.
With `CC(C)CC(=O)CC(C)C`, the outcome in [20], in experiment [13], in experiment [19], in [5] and in [17] was inactive.
`COc1ccccc1Oc1c(NS(=O)(=O)c2ccc(C(C)(C)C)cc2)nc(-c2ncccn2)nc1OCCO`: the compound was called inactive in experiment [6], in [7], in [8], in [9], in experiment [10] and in experiment [11]. Also, the result in experiment [12] was inactive.
As for `CCCCCCOC(=O)CCCCCCCC(=O)OCCCCCC`, the outcome in [2], in [14], in experiment [3], in [19], in experiment [18] and in experiment [4] was inactive. Also, the outcome in [15], in [16] and in [17] was inactive. Further, in [1], the AC50 is 50 µM (active).
Consider `Oc1ccc(Oc2ccccc2)cc1`, for which the AC50 is 79 µM (active) in experiment [13] and 59.2 µM (active) in experiment [15]. The outcome in [14], in [4], in experiment [16] and in experiment [17] was inactive.
As to `CCCC[N+]1(C)CCCC1`, the call in experiment [20], in [13] and in experiment [5] was inactive.
With `CCC[Si](OC(C)=O)(OC(C)=O)OC(C)=O`, the result in [6], in experiment [7], in [8], in experiment [9], in [11] and in experiment [12] was inactive. Besides, the AC50 in experiment [10] is 0.072 µM (active).
